Source: the supplement of paper PMC6518042
A number with no mark means an inactive call.

tested on: Pectobacterium parmentieri SCC3193; assay: DuctApe activity index (growth/respiration on compound as sole nutrient source, blank-subtracted) (activity index (0-3)); higher = stronger utilization of the compound, active = 3 or more; settings: nutrient role (plate category): carbon
Description: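 Biolog Phenotype Microarray plates PM1, PM2A (carbon), PM3 (nitrogen) and PM4 (phosphorus/sulfur) inoculated with P. parmentieri SCC3193 in M9-C minimal salts medium with Biolog dye A, and read in the OmniLog for 46 h. Each well was tested in triplicate and the experiment was run twice. DuctApe computed a blank-subtracted activity index (AV, 0-3) from the mean curves; growth is positive at AV >= 3 and negative at AV <= 2.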

Compound | DuctApe activity index
N[C@@H](Cc1ccccc1)C(=O)O [L-Phenylalanine] | 0
Nc1ncnc2c1ncn2[C@@H]1O[C@H](CO)[C@@H](O)[C@H]1O [Adenosine] | 1
OC[C@@]12OC[C@@H](O1)[C@@H](O)[C@@H](O)[C@@H]2O [Sedoheptulosan] | 0
O=C(O)Cc1ccc(O)cc1 [p-Hydroxyphenyl Acetic acid] | 0
CC(O)C(C)O (stereo not given) [2,3-Butanediol] | 0
CC[C@H](C)[C@H](N)C(=O)O [L-Isoleucine] | 0
CC(N)=O [Acetamide] | 0
CO[C@@H]1O[C@H](C(=O)O)[C@@H](O)[C@H](O)[C@H]1O [b-Methyl-D-Glucuronic acid] | 0
N[C@H](CO)C(=O)O [D-Serine] | 0
O=C[C@H](O)[C@@H](O)[C@H](O)[C@H](O)CO[C@@H]1O[C@H](CO)[C@@H](O)[C@H](O)[C@H]1O [Gentiobiose] | 3 (active)
OC[C@H]1OC(O[C@H]2[C@H](O)[C@@H](O)C(O[C@H]3[C@H](O)[C@@H](O)[C@@H](O)O[C@@H]3CO)O[C@@H]2CO)[C@H](O)[C@@H](O)[C@@H]1O (stereo not given in full) [Dextrin] | 0
NCCCCN [Putrescine] | 0
OC[C@H]1O[C@@](CO)(O[C@H]2O[C@H](CO)[C@@H](O)[C@H](O)[C@H]2O)[C@@H](O[C@H]2O[C@H](CO)[C@@H](O)[C@H](O)[C@H]2O)[C@@H]1O [D-Melezitose] | 0
OC[C@H]1O[C@@H](O[C@H]2[C@H](O)[C@@H](O)[C@H](O[C@H]3[C@H](O)[C@H](O)[C@H](O[C@@H]4[C@H](O)[C@H](O)[C@H](O)O[C@@H]4CO)O[C@@H]3CO)O[C@@H]2CO)[C@@H](O)[C@@H](O)[C@@H]1O [Mannan] | 0
O=C(O)C(O)C(O)C(=O)O (stereo not given) [m-Tartaric acid] | 3 (active)
OCC1OC(OC2C(CO)OC(O)C(O)C2O)C(O)C(O)C1O [D-Cellobiose] | 3 (active)
COC(=O)[C@@H](C)O [D-Lactic acid Methyl Ester] | 1
O=CO [Formic acid] | 2
C[C@H](O)[C@@H](N)C(=O)O [D-Threonine] | 0
O=c1[nH]cnc2c1ncn2[C@@H]1O[C@H](CO)[C@@H](O)[C@H]1O [Inosine] | 1

same assay, conditions: nutrient role (plate category): nitrogen

Compound | DuctApe activity index
NCCN [Ethylenediamine] | 0
N[C@@H](Cc1ccccc1)C(=O)O [L-Phenylalanine] | 0
Nc1ncnc2c1ncn2[C@@H]1O[C@H](CO)[C@@H](O)[C@H]1O [Adenosine] | 2
CCCCCN [N-Amylamine] | 0
N[C@H]1C(O)O[C@H](CO)[C@H](O)[C@@H]1O (stereo partly drawn) [D-Galactosamine] | 0
CC[C@H](C)[C@H](N)C(=O)O [L-Isoleucine] | 0
CCC(N)C(=O)O (racemic) [DL-a-Amino-N-Butyric acid] | 1
CC(N)=O [Acetamide] | 0
N[C@H](CO)C(=O)O [D-Serine] | 0
NC(=O)NC1NC(=O)NC1=O (stereo not given) [Allantoin] | 0
NCCO [Ethanolamine] | 0
N [Ammonia] | 0
NCCCCN [Putrescine] | 0
O=c1[nH]cnc2c1ncn2[C@@H]1O[C@H](CO)[C@@H](O)[C@H]1O [Inosine] | 0

same assay, conditions: nutrient role (plate category): phosphate & sulphur

Compound | DuctApe activity index
O=P(O)(O)OC[C@H]1OC(O)C[C@@H](O)[C@@H]1O (stereo partly drawn) [2-Deoxy-D-Glucose 6-Phosphate] | 1
O=P(O)(O)OC(CO)CO [b-Glycerol Phosphate] | 2
N[C@@H](CSC[C@H](N)C(=O)O)C(=O)O [Lanthionine] | 1
O=P(O)(O)O[C@H]1[C@H](OP(=O)(O)O)[C@@H](OP(=O)(O)O)[C@H](OP(=O)(O)O)[C@@H](OP(=O)(O)O)[C@H]1OP(=O)(O)O [Inositol Hexaphosphate] | 0
NCCOP(=O)(O)O [O-Phosphoryl-Ethanolamine] | 1
CS(=O)(=O)CC[C@H](N)C(=O)O [L-Methionine Sulfone] | 0
